# Only some compounds are listed: those with a hit (about 5.2% of all), similar ones and a draw of the others.
# FBPA coupling cs = coupling enzyme interference in Giardia aldolase counter-screen; AID 2472; coupling enzyme system counterscreen, AmpLite Red fluorescence; activity change, negative = inhibition, % at 58.2 µM, hits read low; 290,000 compounds, 0.67% hits; in the data active = activity change below about -30%
#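 First, compound is pin-transferred into glyceraldehyde-3-phosphate coupling-enzyme reagent at 57.5 uM final and held 10 min at RT. Next, substrate, coupling system and AmpLite Red are added. After 20 min RT, fluorescence (525/598 nm) is read.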
# Tau fibril FP = tau fibrillization inhibition (FP); P10636; K18 P301L tau heparin fibrillization, Alexa594 FP, 6 h; Potency, µM (highest dose often 57.7 µM), without a hit: at the top dose activity, negative = inhibition, usual class: inhibitors; 280,000 compounds, 0.39% hits; also: potency is read from the fitted curve at half-maximal effect; nearly all actives have a fitted effect of over 55% in size
# Target sequence (P10636 561-689 P618L limits assumed): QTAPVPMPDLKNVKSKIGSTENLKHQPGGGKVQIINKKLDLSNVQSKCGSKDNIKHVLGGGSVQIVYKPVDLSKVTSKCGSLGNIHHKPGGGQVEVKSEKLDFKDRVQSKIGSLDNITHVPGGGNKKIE
#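 Human K18 P301L fragment (15 uM unlabeled plus 0.24 uM Alexa 594-labeled) in 100 mM sodium acetate pH 7 with compound, aggregation induced by 20 uM heparin for 6 hr at 37 C. ThT (30 uM) added for 1 hr, then Alexa 594 FP read.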
# Tau fluor counter = counter-screen for tau fibril formation inhibitors; tau K18 P301L Alexa594 fluorescence, heparin fibrillization; Potency, µM (doses to about 57.7 µM), inactives show at the top dose activity change, negative = decrease; AID 1463; 280,000 compounds, 0.93% hits; also: potency is read from the fitted curve at half-maximal effect; nearly all actives have a fitted effect of over 55% in size
#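 Human K18 P301L tau (15 uM unlabeled plus 0.24 uM Alexa 594-labeled, final) in 100 mM sodium acetate pH 7 was mixed with compound and 20 uM heparin and incubated 6 hr at 37 C.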
# Tau ThT inhib = tau fibrillization inhibition (ThT binding); recombinant tau K18 P301L (four-repeat tau fragment), heparin-induced fibrillization, ThT fluorescence; AID 1460; Potency, µM (doses to about 57.4 µM), for inactives: at the top dose activity, negative = inhibition, hits mostly inhibitors; 270,000 compounds, 2.1% hits; also: potency is read from the fitted curve at half-maximal effect; nearly all actives have a fitted effect of over 55% in size
#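 In this qHTS, human K18 P301L tau is incubated with compound and heparin for 6 hr at 37 C, and Thioflavin T fluorescence then reports fibril load.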
# Sfp PPTase inh = Sfp phosphopantetheinyl transferase inhibition; Q9F4F7; AID 1490; Biochemical Sfp PPTase activity, qHTS; 310,000 compounds, 3.5% hits; Potency, µM, without a hit: largest response in the series, negative = inhibition, hits mostly inhibitors;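 also: the enzyme is Sfp with the accession as filed and its product quenches rhodamine fluorescence; potency is read from the fitted curve at half-maximal effect; 0% = enzyme reaction without inhibitor and -100% = no enzyme wells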
#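 Buffer: 50 mM Hepes-Na pH 7.6, 10 mM MgCl2, 0.01% Nonidet P-40, 0.01% BSA. Enzyme 15 nM, pre-exposed to compound 15 min; substrates then added and fluorescence change tracked over 30 min.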
# * hit, by the source's call; ? = inconclusive; . = not tested or not shown; ! = a repeat was not active; [ ] = another dose, or the depositor's remark. Unless noted, calls follow the shape of the dose curve; as a rule, active = well fitted curve in the direction sought with a large enough effect; inconclusive = small, poorly fitted or top-dose-only effect, or another doubt; inactive = no such curve, though single readings can be large; an effect the other way counts as inactive or inconclusive. Unless noted, % is scaled to controls: 0 for no effect and ±100 for the full control effect.
SMILES,FBPA coupling cs,Tau fibril FP,Tau fluor counter,Tau ThT inhib,Sfp PPTase inh
Cc1nn(CC(=O)NCc2ccco2)c(=O)c2cc3ccccc3n12,.,6%,8%,7%,.
O=C1C=CC2=C3c4cc(O)c(O)cc4CC3(O)COC2=C1O (stereo not drawn),-38*!,7.9µM*,4µM*[quencher],3.2µM*,14µM*
Cc1ccc(NC(=O)c2ccc3nc(N4CCOCC4)sc3c2)c(Cl)c1,-1,.,.,.,50µM*
c1cc2cn[nH]c2cc1NC1CCCCCC1,-67*,?,?,28µM*,45µM*
O=C(CSc1n[nH]c(-c2ccccc2Cl)n1)N1CCN(c2ccccc2)CC1,.,10%,-13%,-16%,.
O=C1CCCc2cc(S(=O)(=O)N3CCCC(C(=O)NCc4ccc(Cl)cc4)C3)ccc2N1 (stereo not drawn),.,-10%,-13%,-8%,.
COc1ccc2c(c1)CC(C(=O)Nc1cc(Cl)ccc1C)CO2 (stereo not drawn),.,-13%,-12%,-6%,.
CC1=CC(c2ccc(Cl)cc2)n2nc(NC(=O)c3ccccc3)nc2N1 (stereo not drawn),-10,-3%,-6%,-10%,-8%
O=C(Cc1ccc(Cl)cc1)c1c(O)cc(O)cc1O,6,-13%,16µM*[quencher],?,-16%
Oc1ccc(C2=CSC3=NCCN23)cc1O,-5,.,.,.,89µM*
O=C(NC(=S)Nc1cc(S(=O)(=O)N2CCOCC2)ccc1O)c1ccco1,0,-1%,-4%,-6%,45µM*
CCOc1ccc(/C(CCC(=O)O)=N/NC(=S)NC(C)C)cc1,0,-4%,-2%,-10%,35µM*
CC1=CC2(O)OCCN(CCO)C2=CC1=O (stereo not drawn),-67*,?,?,28µM*,56µM*
COC(=O)CCC(=O)OC1(C)C(=O)C=C2C=C(C3CC3)N(C3CC3)C=C2C1=O (stereo not drawn),-47*!,?,-9%[11.6 µM],?,-5%
Cc1ccc(-c2[nH]nc3c2C(c2ccoc2)C(C#N)=C(N)O3)cc1C (stereo not drawn),-22,?,?,32µM*,6%
CCC(C)NC(=O)c1c(N)n(/N=C/c2ccccn2)c2nc3ccccc3nc12 (stereo not drawn),1,8%,-30%,?,10µM*
CCCS(=O)(=O)c1nc(S(=O)(=O)c2ccc(C)cc2)c(NCCCOC(C)C)s1,.,-6%,-16%,-11%,.
O=C1CSC(=Nc2ccccc2)N1Cc1ccccc1,5,7%,-7%,-5%,-14%
CCN(CC)CCOC(=O)c1ccc(N/C=C(/C#N)c2nc(-c3ccc(OC)cc3)cs2)cc1,0,11%,-14%,.,56µM*
Cc1c(N/C=C(\Cl)C(=O)C(F)(F)F)c(=O)n(-c2ccccc2)n1C,-3,?,-17%,?,22µM*
Cc1nnc(NC(=O)CSc2ccc(-c3ccccn3)nn2)s1,0,-15%,-14%,?,?
Cc1ccc(-c2nnc3c4ccccc4c(C)nn23)cc1NC(=O)c1ccccc1Cl,.,-1%,-9%,?,.
CC1CC=CC2C1C(=O)N(Cc1ccccc1)C2c1ccc(F)c(/C=C/c2ccccc2)c1 (stereo not drawn),0,.,.,.,-13%
Cc1ccc(NC(=O)CSC2=C(C#N)C(c3ccco3)CC(=O)N2)cc1 (stereo not drawn),4,-2%,-24%,-11%,-8%
Cc1ccc(N=N/C(=C\O)C(=O)c2ccncc2)cc1,1,-3%,-25%,28µM*,-4%
SMILES,FBPA coupling cs,Tau fibril FP,Tau fluor counter,Tau ThT inhib,Sfp PPTase inh
Cc1ccc(NS(=O)(=O)c2ccc3[nH]c4c(c3c2)CCCCCC4)cc1Cl,.,-9%,7.1µM*[quencher],-6%,.
Fc1ccc(-c2csc(-c3ccncc3)n2)cc1,2,-6%,-5%,-1%,8%
CCCOC(=S)NC(=O)c1sc2ccccc2c1Cl,3,3%,-17%,?,28µM*
COCCNc1ncnc2ccc(-c3ccccc3C)cc12,3,.,.,.,79µM*
O=c1[nH]c2ccc(NCc3ccccc3OCc3ccc(Cl)cc3)cc2[nH]1,0,.,.,.,-28%
Cc1nc2ccc(Br)cn2c1C(=O)N/N=C\c1ccc(C(C)C)cc1,0,.,.,.,12%
CC(C)(C)c1nc(S(=O)(=O)c2ccc(Cl)cc2)c(N2CCOCC2)o1,2,?,-15%,?,-4%
CC(C)(C)c1ccc(O)c(N=Cc2cc(Br)ccc2O)c1,-5,-5%,?,?,50µM*
Cc1sc2ncn(CC(=O)N(C)c3ccc(C(C)C)cc3)c(=O)c2c1S(=O)(=O)N1CCC(C)CC1,.,9%,-23%,-14%,.
Cc1cc(/C([O-])=C(/C(=S)Nc2ccccc2)[n+]2ccccc2)c(C)n1-c1ccccc1,-1,-4%,-18%,?,-10%
COC(=O)c1ccc2c(c1)N(CC(=O)Nc1cccc(Cl)c1C)C(=O)c1ccccc1S2,.,-6%,2%,9%,.
Cc1ccc(S(=O)(=O)Nc2cc(C)c(O)c(Sc3n[nH]c(C)n3)c2)cc1,-1,.,.,.,71µM*
N#Cc1cccc(-c2nccc(NCc3cccnc3)n2)c1,6,.,.,.,2%
COCCNC(=S)N(CCc1c(C)[nH]c2ccc(F)cc12)Cc1cccs1,-1,13%,14µM*[quencher],-13%,17%
Cc1ccc(C(=O)NC(=S)/C=C2\N(C)c3ccccc3C2(C)C)cc1,-2,3%,-16%,10µM*,?
C#C[C@]1(O)CC[C@H]2[C@@H]3CCC4=CCCC[C@@H]4[C@H]3C(=C)C[C@@]21CC,.,.,.,.,5%
CC(NC(=O)c1ccc2ccccc2n1)c1ccc(Br)cc1 (stereo not drawn),0,.,.,.,-24%
CCCCOc1ccc(S(=O)(=O)Nc2ccc(NC(C)=O)cc2)cc1,-2,9%,-20%,-6%,11%
C[C@H](NC(=O)CNC(=O)[C@@H](NC(=O)[C@H](Cc1ccccc1)NC(=O)CNC(=O)CNC(=O)[C@@H](N)Cc1ccccc1)[C@@H](C)O)C(=O)N[C@@H](CCCN=C(N)N)C(=O)N[C@@H](CCCCN)C(=O)N[C@@H](CO)C(=O)N[C@@H](C)C(=O)N[C@@H](CCCN=C(N)N)C(=O)N[C@@H](CCCCN)C(N)=O,-1,.,.,.,16%
CCCn1c2ccc(C)cc2c2nnc(SCCN3CCCCC3)nc21,1,-11%,-4%,-16%,?
O=C(O)/C=C/C(=O)c1ccc2c(c1)NC(=O)CO2,2,?,-1%,?,8.9µM*
Cc1[nH]c2ccccc2c1CN1CCC(Cc2ccccc2)CC1,-1,10%,-25%,?,79µM*
CC1=NN(c2ccc(C(=O)O)cc2)C(=O)/C1=C/c1ccc(-c2ccccc2F)o1,2,.,.,.,-21%
CN1CCc2c(sc(NC(=O)c3cc4cc([N+](=O)[O-])ccc4s3)c2C(N)=O)C1,0,2%,?,2.2µM*,-8%
